The results in this text go back to the supplement of paper PMC8975748.

Assay [1] concerns Saccharomyces cerevisiae BY4741 SeMeCo community. Kind of assay: mean cell size (pixel area) (pixels); higher = larger cells. The following applies: 10 µM; 24 h; SM minimal medium. An outline of the steps: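 A fluorescent Saccharomyces cerevisiae BY4741 community carrying four plasmids was used, with each plasmid complementing one auxotrophy and bearing a fluorescent marker. An overnight preculture at OD600 = 1.0 was diluted to OD600 = 0.3, and 70 µl went into 384-well plates acoustically predosed with drug (final 10 µM) in SM medium for 24 h. After paraformaldehyde fixation, cells were imaged by automated confocal microscopy and analysed in Harmony, giving the mean cell pixel area per well. Each value is the average of 3 replicates. Same SeMeCo high-content imaging drug screen: Selleck FDA-approved drugs at 10 µM, 24 h in SM medium, 384-well plates, 3 replicates.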

For assay [2] the test system is unchanged. Put plainly: z-score of prototroph abundance vs DMSO median; higher = larger share of this subpopulation than in DMSO controls. The following applies: 10 µM; 24 h; SM minimal medium; subpopulation (auxotrophy): Prototroph. An outline of the steps:
(§1)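 Automated confocal microscopy of paraformaldehyde-fixed cells was used to follow a Saccharomyces cerevisiae BY4741 community carrying four plasmids, each restoring one auxotrophy and encoding a distinct fluorescent protein. The community was pre-grown overnight to OD600 1.0, diluted to 0.3, and added at 70 µl to 384-well plates acoustically predosed with library drugs (10 µM final) for 24 h of growth in minimal SM medium. Single-auxotroph fluorescent strains set thresholds and autofluorescence correction, and each subpopulation's abundance was scored as a z-score against the vehicle-well median.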

The test system is the same in assay [3]. Kind of assay: z-score of subpopulation abundance vs DMSO median, subpopulation auxotrophic for M; higher = larger share of this subpopulation than in DMSO controls. The following applies: 10 µM; 24 h; SM minimal medium; subpopulation (auxotrophy): M. A digest of the protocol: as §1
For assay [4] the test system is unchanged. Put plainly: z-score of subpopulation abundance vs DMSO median, subpopulation auxotrophic for L; higher = larger share of this subpopulation than in DMSO controls. The following applies: 10 µM; 24 h; SM minimal medium; subpopulation (auxotrophy): L. A digest of the protocol: as §1
Assay [5] shares this test system. Kind of assay: z-score of subpopulation abundance vs DMSO median, subpopulation auxotrophic for H; higher = larger share of this subpopulation than in DMSO controls. The following applies: 10 µM; 24 h; SM minimal medium; subpopulation (auxotrophy): H. An outline of the steps:
as §1

The test system is the same in assay [6]. Put plainly: z-score of subpopulation abundance vs DMSO median, subpopulation auxotrophic for LU; higher = larger share of this subpopulation than in DMSO controls. The following applies: 10 µM; 24 h; SM minimal medium; subpopulation (auxotrophy): LU. A digest of the protocol: as §1
Assay [7] shares this test system. Kind of assay: z-score of subpopulation abundance vs DMSO median, subpopulation auxotrophic for HU; higher = larger share of this subpopulation than in DMSO controls. The following applies: 10 µM; 24 h; SM minimal medium; subpopulation (auxotrophy): HU. A digest of the protocol: as §1
Assay [8] shares this test system. Put plainly: z-score of subpopulation abundance vs DMSO median, subpopulation auxotrophic for UM; higher = larger share of this subpopulation than in DMSO controls. The following applies: 10 µM; 24 h; SM minimal medium; subpopulation (auxotrophy): UM. A digest of the protocol: as §1
The test system is the same in assay [9]. Put plainly: z-score of subpopulation abundance vs DMSO median, subpopulation auxotrophic for HLU; higher = larger share of this subpopulation than in DMSO controls. The following applies: 10 µM; 24 h; SM minimal medium; subpopulation (auxotrophy): HLU. A digest of the protocol:
as §1

Assay [10] has the same test system. Put plainly: z-score of subpopulation abundance vs DMSO median, subpopulation auxotrophic for HLM; higher = larger share of this subpopulation than in DMSO controls. The following applies: 10 µM; 24 h; SM minimal medium; subpopulation (auxotrophy): HLM. An outline of the steps:
as §1

Assay [11] shares this test system. Put plainly: z-score of subpopulation abundance vs DMSO median, subpopulation auxotrophic for HUM; higher = larger share of this subpopulation than in DMSO controls. The following applies: 10 µM; 24 h; SM minimal medium; subpopulation (auxotrophy): HUM. An outline of the steps:
as §1

For assay [12] the test system is unchanged. Put plainly: z-score of subpopulation abundance vs DMSO median, subpopulation auxotrophic for LUM; higher = larger share of this subpopulation than in DMSO controls. The following applies: 10 µM; 24 h; SM minimal medium; subpopulation (auxotrophy): LUM. A digest of the protocol:
as §1

The test system is the same in assay [13]. Put plainly: z-score of subpopulation abundance vs DMSO median, subpopulation auxotrophic for HM; higher = larger share of this subpopulation than in DMSO controls. The following applies: 10 µM; 24 h; SM minimal medium; subpopulation (auxotrophy): HM. An outline of the steps: as §1
For assay [14] the test system is unchanged. Put plainly: z-score of subpopulation abundance vs DMSO median, subpopulation auxotrophic for HL; higher = larger share of this subpopulation than in DMSO controls. The following applies: 10 µM; 24 h; SM minimal medium; subpopulation (auxotrophy): HL. A digest of the protocol: as §1
The test system is the same in assay [15]. Kind of assay: z-score of subpopulation abundance vs DMSO median, subpopulation auxotrophic for HLUM; higher = larger share of this subpopulation than in DMSO controls. The following applies: 10 µM; 24 h; SM minimal medium; subpopulation (auxotrophy): HLUM. An outline of the steps:
as §1

The test system is the same in assay [16]. Kind of assay: z-score of subpopulation abundance vs DMSO median, subpopulation auxotrophic for U; higher = larger share of this subpopulation than in DMSO controls. The following applies: 10 µM; 24 h; SM minimal medium; subpopulation (auxotrophy): U. A digest of the protocol: as §1
Assay [17] has the same test system. Kind of assay: z-score of subpopulation abundance vs DMSO median, subpopulation auxotrophic for LM; higher = larger share of this subpopulation than in DMSO controls. The following applies: 10 µM; 24 h; SM minimal medium; subpopulation (auxotrophy): LM. A digest of the protocol: as §1

Structures can show the parent of a compound that is named as a salt. ± gives the standard deviation of the averaged measurements.

In assay [1], `Nc1nc2[nH]cc(CCc3ccc(C(=O)N[C@@H](CCC(=O)O)C(=O)O)cc3)c2c(=O)[nH]1` [Pemetrexed Disodium Hydrate] came in with a mean cell size of 14.5 ± 0.077. For the same compound, the “z-score of prototroph abundance” value in assay [2] was 3.18. Also, the “z-score of subpopulation abundance” value is -9.02 in assay [3]; 3.26 in assay [4]; 3.82 in [5]; 1.43 in [6]; 1.99 in assay [7]; -7.6 in [8]. Moreover, the “z-score of subpopulation abundance” value was 11.4 in [9], 1.25 in assay [10], -4.9 in assay [11] and -3.47 in assay [12].
In assay [1], `C[C@@H]1CN(c2c(F)c(N)c3c(=O)c(C(=O)O)cn(C4CC4)c3c2F)C[C@H](C)N1` [Sparfloxacin] showed a mean cell size of 12.38 ± 0.094. The “z-score of prototroph abundance” value in assay [2] stood at 0.52. Besides, the “z-score of subpopulation abundance” value in assay [3] was -0.53; in assay [4], 0.07; in [5] it was -0.34; in [6] it was -0.36; in assay [13], -0.01; in assay [7] it was -0.11. Further, the “z-score of subpopulation abundance” value was -0.25 in [8]; -0.29 in [14]; -0.1 in assay [9]; -0.79 in assay [10]; -0.04 in [11]; -0.41 in [12]. In addition, the “z-score of subpopulation abundance” value in assay [15] is -0.92.
For the compound `C[N+](C)(C)CCO.[Cl-]` [Choline Chloride], the “z-score of prototroph abundance” value in [2] came out at 0.21. The “z-score of subpopulation abundance” value in [3] was -1.56; in assay [4], -0.08; in [16] it was 0.8; in assay [5], -0.8; in assay [6], 0.54; in assay [17] it was -0.75. Further, the “z-score of subpopulation abundance” value is -1.2 in [13]; -0.41 in assay [7]; 0.32 in assay [8]; -0.62 in assay [14]; -0.27 in [9]; -0.83 in [10]. Also, the results for the “z-score of subpopulation abundance” value in assay [11], in [12] and in assay [15] were -0.76, 0.75 and -0.62, respectively.
Consider `N=C(N)NS(=O)(=O)c1ccc(N)cc1` [Sulfaguanidine], for which, in assay [1], the mean cell size turned out to be 12.3 ± 0.36. The “z-score of prototroph abundance” value in [2] came to 1.31. Besides, the “z-score of subpopulation abundance” value in [3] was 0; in assay [4] it was -0.1; in assay [16] it was -0.5; in assay [5], -0.42; in assay [6], -0.67; in [13], -0.09. Moreover, the “z-score of subpopulation abundance” value in [7] was -0.96; in assay [14], -0.4; in assay [9], -0.69; in [10], -1.22; in [11], -1.13; in assay [12], -0.49. Besides, the “z-score of subpopulation abundance” value in assay [15] was -1.13.
In assay [1], `N[C@@H]1CONC1=O` [D-Cycloserine] gave a mean cell size of 11.8 ± 0.15. For the same compound, the “z-score of prototroph abundance” value in assay [2] was -0.18. Moreover, the “z-score of subpopulation abundance” value was -0.07 in assay [3]; 1.05 in assay [4]; -1 in assay [16]; 1.3 in assay [5]; -0.16 in assay [6]; -0.26 in assay [13]. Moreover, the “z-score of subpopulation abundance” value in assay [7] is -0.43; in assay [8], -0.3; in assay [9] it was 0.51; in assay [10] it was 0.38; in assay [11], 0.3; in assay [12], 0.83. The “z-score of subpopulation abundance” value in assay [15] was 0.69.
The compound `CN1CC2c3ccccc3Oc3ccc(Cl)cc3C2C1` (configuration not stated) [Asenapine maleate] showed a mean cell size in assay [1] of 12.34 ± 0.11. For the same compound, the “z-score of prototroph abundance” value in [2] came to 0.14. Further, the “z-score of subpopulation abundance” value in [3] is -0.45; in assay [4], 1.05; in assay [5], -0.64; in assay [6] it was 0.61; in [13] it was -0.76; in [7] it was -0.59. Also, the “z-score of subpopulation abundance” value is -0.2 in assay [8]; 0.5 in assay [14]; 0.37 in assay [9]; -0.53 in assay [10]; 0.01 in assay [11]; 0.42 in assay [12]. The “z-score of subpopulation abundance” value in assay [15] came to 0.32.
Take `CC[C@@H]1C(=O)OC[C@@H]1Cc1cncn1C` [Pilocarpine HCl]: in [1], the mean cell size is 12.7 ± 0.26. For the same compound, the “z-score of prototroph abundance” value in assay [2] amounted to 0.73. Further, the “z-score of subpopulation abundance” value in assay [3] is 0.65; in [4] it was 0.16; in [6] it was -0.22; in assay [13] it was 0.01; in assay [7] it was -0.93; in assay [8], -0.51. In addition, the “z-score of subpopulation abundance” value in assay [14] is -0.15; in assay [9], -0.93; in [10], -0.18; in assay [11] it was -1.4; in assay [12], -0.76; in assay [15] it was -0.1.
